Laboratory results taken from PubChem BioAssay (NCATS).
Inconclusive results are not listed. Active and inactive are the calls of the source. Unless noted, calls come from the whole dose curve; as a rule, active = well fitted inhibition curve with a large enough effect; inconclusive = small, poorly fitted or top-dose-only effect; inactive = flat fitted curve, though single readings scatter.

Legend:
[1] = qHTS drug screen for cell cycle checkpoint inhibitors in PARPi-resistant BRCA-mutant ovarian cancer cell lines. (AID 1963452; calls by dose curve); conditions: PEO1/OlaR viability, CellTiter-Glo luminescence, 96 h; for Z-AUC: stronger effect = lower value
Procedure, shortened: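 PEO1, PEO4 and PEO1/OlaR ovarian cancer cells, 600 per well, exposed 96 h at 37C to a dilution series. Viability read by CellTiter-Glo luminescence, normalized to DMSO and empty wells; activity summarized as Z-AUC.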

[2] = qHTS profiling for inhibitors of Plasmodium falciparum proliferation (AID 504749);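 for activity, negative = inhibition: 0% = DMSO vehicle and full inhibition = artemisinin control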; for all read-outs here: nearly all actives have a fitted effect of over 60% in size; conditions: P. falciparum in erythrocytes, SYBR Green DNA, 72 h; for activity, negative = inhibition: at 28.7 µM (top of the series)
Procedure, shortened: (§1)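 Infected RBCs, 0.3% parasitemia/2.5% Hct final; cpd 72 h, 37 C, 5% CO2; lysis buffer with saponin/triton/SYBR Green I, o/n RT dark; FI 485/535; norm. to artemisinin (0.29 uM) and DMSO.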

[3] = test system: 3D7; assay: as above; conditions: P. falciparum in erythrocytes, SYBR Green DNA, 72 h; series mostly up to 28.7 µM
Procedure, shortened: as §1

[4] = test system: 7G8; assay: as above; conditions: P. falciparum in erythrocytes, SYBR Green DNA, 72 h; series mostly up to 28.7 µM
Procedure, shortened: as §1

[5] = test system: AA1029; assay: as above; conditions: P. falciparum in erythrocytes, SYBR Green DNA, 72 h; series mostly up to 28.7 µM
Procedure, shortened: as §1

[6] = test system: AS120; assay: as above; conditions: P. falciparum in erythrocytes, SYBR Green DNA, 72 h; series mostly up to 28.7 µM
Procedure, shortened: as §1

[7] = test system: ATS189; assay: as above; conditions: P. falciparum in erythrocytes, SYBR Green DNA, 72 h; series mostly up to 28.7 µM
Procedure, shortened: as §1

[8] = test system: ATS95; assay: as above; conditions: P. falciparum in erythrocytes, SYBR Green DNA, 72 h
Procedure, shortened: as §1

[9] = test system: C2A; assay: as above; conditions: P. falciparum in erythrocytes, SYBR Green DNA, 72 h; series mostly up to 28.7 µM
Procedure, shortened: as §1

[10] = test system: CP185; assay: as above; conditions: P. falciparum in erythrocytes, SYBR Green DNA, 72 h; series mostly up to 28.7 µM
Procedure, shortened: as §1

[11] = test system: CP191; assay: as above; conditions: P. falciparum in erythrocytes, SYBR Green DNA, 72 h; series mostly up to 28.7 µM
Procedure, shortened: as §1

[12] = test system: CP192; assay: as above; conditions: P. falciparum in erythrocytes, SYBR Green DNA, 72 h; series mostly up to 28.7 µM
Procedure, shortened: as §1

[13] = test system: CP194; assay: as above; conditions: P. falciparum in erythrocytes, SYBR Green DNA, 72 h; series mostly up to 28.7 µM
Procedure, shortened: as §1

[14] = test system: CP201; assay: as above; conditions: P. falciparum in erythrocytes, SYBR Green DNA, 72 h; series mostly up to 28.7 µM
Procedure, shortened: as §1

[15] = test system: CP203; assay: as above; conditions: P. falciparum in erythrocytes, SYBR Green DNA, 72 h; series mostly up to 28.7 µM
Procedure, shortened: as §1

[16] = test system: CP211; assay: as above; conditions: P. falciparum in erythrocytes, SYBR Green DNA, 72 h; series mostly up to 28.7 µM
Procedure, shortened: as §1

[17] = test system: CP215; assay: as above; conditions: P. falciparum in erythrocytes, SYBR Green DNA, 72 h
Procedure, shortened: as §1

[18] = test system: CP217; assay: as above; conditions: P. falciparum in erythrocytes, SYBR Green DNA, 72 h; series mostly up to 28.7 µM
Procedure, shortened: as §1

[19] = test system: CP237; assay: as above; conditions: P. falciparum in erythrocytes, SYBR Green DNA, 72 h
Procedure, shortened: as §1

[20] = measured here: PEO1 parental Z-AUC
Potency is the fitted concentration of half-maximal effect.

C[C@H](CN(C)C)Oc1nc(Nc2cc3cccc(Cl)c3cn2)cnc1C#N
Z-AUC [1]: -0.234 (inactive)
Z-AUC [1, 20]: 0.15
Z-AUC ([1]; measured here: PEO4 Z-AUC): -0.249

CC1(C)CN(C(=O)c2ccc(-c3cccc4nc(NC(=O)C5CC5)nn34)cc2)C1
Z-AUC [1]: 0.782 (inactive)
Z-AUC [1, 20]: 0.925
Z-AUC ([1]; measured here: PEO4 Z-AUC): 1.32

COc1cc(OC)c2c(=O)[nH]c(-c3cc(C)c(OCCO)c(C)c3)nc2c1
Z-AUC [1]: 1.34 (inactive)
Z-AUC [1, 20]: 1.31
Z-AUC ([1]; measured here: PEO4 Z-AUC): 1.15

CCC(CC)C(c1ccc(Nc2nc3ccccc3s2)cc1)n1cncn1 (stereo unspecified)
Z-AUC [1]: 0.298 (inactive)
Z-AUC [1, 20]: 0.98
Z-AUC ([1]; measured here: PEO4 Z-AUC): 0.959

COC(=O)Nc1cc(Nc2cc(NC3CC3)c3ncc(C#N)n3n2)c(Cl)c(N2CCN(C)CC2)c1
Z-AUC [1]: -1.26 (inactive)
Z-AUC [1, 20]: -0.992
Z-AUC ([1]; measured here: PEO4 Z-AUC): -1.22

Fc1ccc(-c2nc(-c3ccccc3F)[nH]c2-c2ccncc2)cc1
Z-AUC [1]: 0.595 (inactive)
Z-AUC [1, 20]: -0.0932
Z-AUC ([1]; measured here: PEO4 Z-AUC): 0.278

Cc1cccc(CC(=O)N2CCc3c2ccc(-c2cn(C)c4ncnc(N)c24)c3F)n1
Z-AUC [1]: -0.652 (inactive)
Z-AUC [1, 20]: -1.04
Z-AUC ([1]; measured here: PEO4 Z-AUC): -0.572

CC#C[C@@H](CC(=O)O)c1ccc(OCc2cccc(-c3ccc(C(F)(F)F)cc3)c2)cc1
Z-AUC [1]: 0.0821 (inactive)
Z-AUC [1, 20]: 0.579
Z-AUC ([1]; measured here: PEO4 Z-AUC): 0.882

C[C@@H](Nc1ncnc2[nH]c(-c3ccc(O)cc3)cc12)c1ccccc1
Z-AUC [1]: 0.00552 (inactive)
Z-AUC [1, 20]: 0.314
Z-AUC ([1]; measured here: PEO4 Z-AUC): 0.296

Cc1cc(-c2cc(OC(=O)c3ccccc3)ccc2Cl)cc2nnc(Nc3ccc(OCCN4CCCC4)cc3)nc12
Z-AUC [1]: -0.528 (inactive)
Z-AUC [1, 20]: 0.132
Z-AUC ([1]; measured here: PEO4 Z-AUC): -1.13

C=CCNC1=C2C[C@@H](C)C[C@H](OC)[C@H](O)[C@@H](C)/C=C(\C)[C@H](OC(N)=O)[C@@H](OC)/C=C\C=C(/C)C(=O)NC(=CC1=O)C2=O
Z-AUC [1]: -0.418 (inactive)
Z-AUC [1, 20]: -0.98
Z-AUC ([1]; measured here: PEO4 Z-AUC): -0.867
Potency ([2]; parasite line A): 1.41 µM (active)
Potency ([2]; parasite line B): 2.24 µM (active)
Potency [3]: 2.24 µM (active)
Potency [4]: 0.447 µM (active)
Potency [5]: 1.41 µM (active)
Potency [6]: 1.41 µM (active)
Potency [7]: 2.24 µM (active)
Potency [8]: 2 µM (active)
Potency [9]: 2 µM (active)
Potency [10]: 2.51 µM (active)
Potency [11]: 2 µM (active)
Potency [12]: 4.26 µM (active)
Potency [13]: 4.26 µM (active)
Potency [14]: 6.75 µM (active)
Potency [15]: 3.79 µM (active)
Potency [16]: 3.79 µM (active)
Potency [17]: 4.78 µM (active)
Potency [18]: 2 µM (active)
Potency [19]: 1.26 µM (active)

c1ccc(-c2ccc(CNc3nc(-c4ccccn4)nnc3-c3ccccc3)cc2)cc1
Z-AUC [1]: -1.09 (inactive)
Z-AUC [1, 20]: -0.646
Z-AUC ([1]; measured here: PEO4 Z-AUC): -0.501

CC(C)NC(=O)N1CC[C@H](N=C2Nc3cc(F)ccc3N(CC(F)F)c3ccc(Cl)cc32)C1
Z-AUC [1]: -0.974 (inactive)
Z-AUC [1, 20]: -0.755
Z-AUC ([1]; measured here: PEO4 Z-AUC): -0.602

CCCOc1ccc2nc(NC(=O)OC)sc2c1
activity, negative = inhibition ([2]; parasite line A): -2.17% (inactive)
activity, negative = inhibition ([2]; parasite line B): 4.31% (inactive)
Potency [3]: inactive
Potency [4]: inactive
Potency [5]: inactive
Potency [6]: inactive
Potency [7]: inactive
Potency [9]: inactive
Potency [10]: inactive
Potency [11]: inactive
Potency [12]: inactive
Potency [13]: inactive
Potency [14]: inactive
Potency [15]: inactive
Potency [16]: inactive
Potency [18]: inactive

O=C1Nc2nc(-c3c(O)cccc3OCC3CC3)cc([C@@H]3CCCNC3)c2CO1
Z-AUC [1]: 0.934 (inactive)
Z-AUC [1, 20]: 0.63
Z-AUC ([1]; measured here: PEO4 Z-AUC): 0.451

O=C(Cc1cccc(OC(F)(F)F)c1)Nc1ccc(CCCCc2nnc(NC(=O)Cc3ccccn3)s2)nn1
Z-AUC [1]: -1.13 (inactive)
Z-AUC [1, 20]: -1.01
Z-AUC ([1]; measured here: PEO4 Z-AUC): -1.03

OC(c1ccc(-c2ccc(CN3CCN(Cc4ccncc4)CC3)cc2)c(F)c1)(C(F)(F)F)C(F)(F)F
Z-AUC [1]: -1.4 (inactive)
Z-AUC [1, 20]: -0.566
Z-AUC ([1]; measured here: PEO4 Z-AUC): -0.000497

COC(=O)N1CC2(CC2)C[C@H](C(=O)NO)[C@H]1C(=O)N1CCN(c2ccccc2)CC1
Z-AUC [1]: -0.244 (inactive)
Z-AUC [1, 20]: -0.0786
Z-AUC ([1]; measured here: PEO4 Z-AUC): 0.341

CC[C@@H](C)Nc1cc(C(=O)NC2CC3CCC(C2)N3c2ccc(C(=O)C3CC3)cn2)c(C)cc1C(N)=O (stereo partly specified)
Z-AUC [1]: -1.08 (inactive)
Z-AUC [1, 20]: -1.13
Z-AUC ([1]; measured here: PEO4 Z-AUC): -0.342

c1cc(-c2cnn3cc(-c4ccc(N5CCNCC5)cc4)cnc23)c2cccnc2c1
Z-AUC [1]: -1.26 (inactive)
Z-AUC [1, 20]: -1.26
Z-AUC ([1]; measured here: PEO4 Z-AUC): -1.83

O=C1NC(=O)C(c2cnc3ccccn23)=C1c1cn2c3c(cc(F)cc13)CN(C(=O)N1CCCCC1)CC2
Potency [1]: 0.174 µM (active)
Z-AUC [1, 20]: -1.85
Z-AUC ([1]; measured here: PEO4 Z-AUC): -1.33

COc1cc2c(cc1OC(C)C)[C@H](c1ccc(Cl)cc1)N(c1ccc(N(C)CC3CCC(N4CCN(C)C(=O)C4)CC3)cc1)C(=O)C2 (stereo partly specified)
Z-AUC [1]: 0.694 (inactive)
Z-AUC [1, 20]: 0.366
Z-AUC ([1]; measured here: PEO4 Z-AUC): 0.545

O=C(O)C1=CO[C@@H](O[C@@H]2O[C@H](CO)[C@@H](O)[C@H](O)[C@H]2O)[C@@H]2C(CO)=CC[C@H]12
Z-AUC [1]: 1.4 (inactive)
Z-AUC [1, 20]: 1.85
Z-AUC ([1]; measured here: PEO4 Z-AUC): 1.61
